# Reference: PubChem BioAssay (NCATS)
# Inconclusive results are not listed. Entries that show only a call come without a potency. Activity calls are given as the source filed them. Unless noted, the call rests on the fitted dose curve; in most records, active means well fitted curve in the direction sought with a large enough effect; inconclusive means small, poorly fitted or top-dose-only effect, or another doubt; inactive means no such curve, though single readings can be large; an effect the other way counts as inactive or inconclusive.
# Key:
# [1] = target: Catechol O-methyltransferase (Homo sapiens) (UniProt P21964); test: Confirmatory Screen for Target Class Profiling of Small Molecule Inhibitors of Methyltransferases (AID 1745852; calls by dose curve; further: potency means the concentration at half of the fitted maximal effect); conditions: MTase-Glo luminescence, SAH detection, recombinant enzyme; measured here: COMT max response; stronger effect = lower value
# [2] = target: Guanidinoacetate N-methyltransferase (Homo sapiens) (UniProt Q14353); test: as above; conditions: MTase-Glo luminescence, SAH detection, recombinant enzyme; activity change, negative = inhibition: at 57.3 µM (top of the series) unless noted; series mostly up to 57.3 µM
# [3] = target: Nicotinamide N-methyltransferase (Homo sapiens) (UniProt P40261); test: as above; conditions: MTase-Glo luminescence, SAH detection, recombinant enzyme; measured here: NNMT max response; stronger effect = lower value
# [4] = target: Phenylethanolamine N-methyltransferase (Homo sapiens) (UniProt P11086); test: as above; conditions: MTase-Glo luminescence, SAH detection, recombinant enzyme; measured here: PNMT max response; stronger effect = lower value
# [5] = Counterscreen for APE1 Inhibitors: Fluorescent Dye Displacement Validation Assay (AID 1707); conditions: fluorescent dye displacement from DNA; series mostly up to 57.1 µM
# Summary of the method: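 Thiazole Orange displacement from dsDNA: 250 nM ThO with 50 nM TAMRA-labelled abasic-site (tetrahydrofuran) duplex in 50 mM Tris-HCl pH7.5, 50mM NaCl, 2 mM MgCl2, 0.01% Tween-20. Loss of endpoint fluorescence (ex 480 nm, em 540 nm) flags DNA binders.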
# [6] = qHTS for differential inhibitors of proliferation of Plasmodium falciparum line 7G8 (AID 1815); conditions: Plasmodium falciparum 7G8 proliferation inhibition; series mostly up to 28.7 µM;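 further: parasite growth measured after three days of incubation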; further: potency means the concentration at half of the fitted maximal effect
# [7] = qHTS for differential inhibitors of proliferation of Plasmodium falciparum line Dd2 (AID 1882); conditions: Potency: Plasmodium falciparum Dd2 proliferation inhibition; series mostly up to 28.7 µM; further: nearly all actives have a fitted effect of over 65% in size
# Summary of the method: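 Dd2-infected erythrocytes (0.3% parasitemia, 2.5% hematocrit final) incubated with compound 72 h at 37 C, 5% CO2; lysed with saponin/Triton buffer containing SYBR Green I, incubated overnight in the dark, then read by fluorescence (485/535 nm). Normalized to 0.29 uM artemisinin and DMSO.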
# [8] = qHTS for differential inhibitors of proliferation of Plasmodium falciparum line W2 (AID 1883); conditions: Potency: Plasmodium falciparum W2 proliferation inhibition; series mostly up to 28.7 µM;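 further: potency means the concentration at half of the fitted maximal effect; parasites grown with compound for 72 h before lysis and staining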
# [9] = target: ATP-dependent DNA helicase Q1 (Homo sapiens) (UniProt P46063); test: qHTS Validation Assay for Inhibitors of RecQ-Like Dna Helicase 1 (RECQ1) (AID 2353); conditions: recombinant RECQ1 helicase DNA unwinding assay; series mostly up to 25.6 µM
# Summary of the method: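 50 nM RECQ1T1 preincubated 15 min with compound in Tris pH 8.0 buffer with MgCl2, DTT, Tween-20 and 2.5 ug/ml poly(dI-dC); started with 200 nM TAMRA/BHQ-2 forked duplex and 2 mM ATP. Unwinding read as fluorescence (525/598 nm), two reads 2 h apart.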
# [10] = Quantitative high throughput screen for delayed death inhibitors of the malarial parasite plastid, 48 hour incubation (AID 488752); conditions: Plasmodium falciparum growth; series mostly up to 28.7 µM; further: nearly all actives have a fitted effect of over 65% in size
# Summary of the method: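 Readout is firefly luciferase luminescence from a reporter integrated into the parasite genome, with lower signal taken as inhibited growth. Infected red cells (0.1% parasitemia, 2% hematocrit final) are cultured with compound for one 48 h cycle at 37 C.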
# [11] = target: M-phase phosphoprotein 8 (Homo sapiens) (UniProt Q99549); test: qHTS Validation Assay for Inhibitors for MPP8 Chromodomain Interactions with Methylated Histone Tails (AID 488949); conditions: AlphaScreen MPP8 binding to H3K9me3 peptide; series mostly up to 114 µM; further: nearly all actives have a fitted effect of over 55% in size; further: potency means the concentration at half of the fitted maximal effect;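 on activity change, negative = inhibition: 50 nM MPP8 with 50 nM peptide preformed then compounds added for 30 min; AlphaScreen signal from MPP8 chromodomain bound to biotinylated H3K9me3 peptide; top concentration of the series differs between compounds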
# Summary of the method: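 Chemiluminescent proximity assay: histidine-tag capture via nickel acceptor beads, biotin peptide via streptavidin donor beads. Protein and peptide each at 50 nM, pH 7.4, with 30 min incubations at room temperature for complex formation, compound exposure and bead binding.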
# [12] = target: Transient receptor potential cation channel subfamily V member 1 (Homo sapiens) (UniProt Q8NER1); test: HTS Assay for Compounds that Act as Enhancers of the Vanilloid Receptor 1 (AID 488979); conditions: TRPV1-expressing cells, enhancer of channel activity, stimulated with capsaicin at EC20; series mostly up to 41.7 µM
# Summary of the method: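 Calcium influx kinetics via Fluo-8 (480/520 nm) in TRPV1-expressing cells, 2000/well cultured overnight at 35.5C. Compound-alone read 3 min (agonist phase), followed by EC20 capsaicin challenge for 2 min (enhancer phase).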
# [13] = target: Thyrotropin receptor (Homo sapiens) (UniProt P16473); test: qHTS Assay for Antagonists of the Thyroid Stimulating Hormone Receptor (AID 488980); conditions: TSHR-expressing cells, cAMP antagonist read-out; series mostly up to 57.5 µM
# Summary of the method: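 Inhibition of TSH-stimulated cAMP accumulation was quantified by homogeneous time-resolved FRET in TSHR-transfected HEK293 cells. Agonist: TSH, 4 nM final (EC80).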
# [14] = target: Thyrotropin-releasing hormone receptor (Homo sapiens) (UniProt P34981); test: qHTS for Small Molecule Agonists and Allosteric Enhancers of Human TRH Receptor: Validation Screen for Agonists (AID 493127;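 active means calcium activation more than 3 SD above the typical response in the agonist read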;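 further: intracellular calcium rise by fluo-8 fluorescence before TRH EC20 addition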); conditions: TRH receptor agonist cell assay; at 2 µM; stronger effect = higher value
# Summary of the method: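 Cells 2000/well, 10% FCS, 18 h 33.5C/5% CO2 → fluo-8 Ca dye, RT 30 min–1.5 h → FDSS baseline 10 × 1 s → compound added → 230 cycles (1 s/cycle) agonist mode. TRH controls.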
# [15] = target: Galactokinase (Homo sapiens) (UniProt P51570); test: qHTS Validation Assay for Inhibitors of Human Galactokinase (GALK) (AID 493189); conditions: purified human GALK enzyme activity, qHTS 7-point titration; series mostly up to 57.5 µM
# Summary of the method: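 Enzyme activity is inferred from ATP consumption: human GALK phosphorylates galactose (100 uM) using 35 uM ATP for 1 h at room temperature, and luciferase-based Kinase-Glo Plus reports unconsumed ATP.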
# [16] = Validation screen for small molecules that induce DNA re-replication in SW480 colon adenocarcinoma cells (AID 504364); conditions: DNA re-replication phenotype (high-content imaging); series mostly up to 46.1 µM; further: potency means the concentration at half of the fitted maximal effect
# Summary of the method: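 250 cells/well; compound pinned in; 48 hr, 37 C, 5% CO2; Hoechst added, 40 min; nuclear fluorescence imaged, 405 ex / 500-530 em; re-replication scored as increase in high-intensity nuclei.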
# [17] = qHTS for differential inhibitors of proliferation of Plasmodium falciparum line GB4 (AID 1816); conditions: Potency: Plasmodium falciparum GB4 proliferation inhibition; series mostly up to 28.7 µM;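 further: parasite growth measured after 72 h incubation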; further: potency means the concentration at half of the fitted maximal effect
# [18] = qHTS for differential inhibitors of proliferation of Plasmodium falciparum line 3D7 (AID 1876); further: potency means the concentration at half of the fitted maximal effect; conditions: P. falciparum 3D7 proliferation inhibition; series mostly up to 28.7 µM
# [19] = qHTS for differential inhibitors of proliferation of Plasmodium falciparum line D10 (AID 1877); conditions: series mostly up to 28.7 µM;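 further: parasites grown with compound for 72 h before DNA staining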
# [20] = qHTS for differential inhibitors of proliferation of Plasmodium falciparum line HB3 (AID 1886); conditions: Potency: Plasmodium falciparum HB3 proliferation inhibition; series mostly up to 28.7 µM;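 further: parasites grown with compound for 72 h before SYBR Green readout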
# [21] = target: Ferritin light chain (Equus caballus) (UniProt P02791); test: qHTS Validation Assay for Identification of Novel General Anesthetics (AID 2323); conditions: horse apoferritin, anesthetic-site fluorescent probe displacement; series mostly up to 76.9 µM
# Summary of the method: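 Normalized fluorescence response, scaled between free 1-AMA and 1-AMA/apoferritin complex, fitted to a four-parameter Hill equation for concentration-effect values. Binding mix: 10 uM horse-spleen apoferritin, 50% saturated 1-AMA in PBS; read 380/535 nm after 10 min.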
# [22] = Quantitative high throughput screen for delayed death inhibitors of the malarial parasite plastid, 96 hour incubation (AID 488745); conditions: Plasmodium falciparum growth; series mostly up to 28.7 µM;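 further: luciferase-expressing P. falciparum in erythrocytes at 2% hematocrit and 0.1% parasitemia; nearly all actives have a fitted effect of over 70% in size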
# Summary of the method: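 Infected erythrocytes were added to compound in Albumax-supplemented RPMI 1640 at 0.1% parasitemia and 2% hematocrit (final), incubated 96 h at 37 C under 5% CO2, then luciferase reagent was added and luminescence measured.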
# [23] = target: RecQ-like DNA helicase BLM (Homo sapiens) (UniProt P54132); test: qHTS Validation Assay for Inhibitors of Bloom's syndrome helicase (BLM) (AID 2364); conditions: BLM helicase DNA unwinding, fluorescence, in vitro; series mostly up to 57.1 µM; further: potency means the concentration at half of the fitted maximal effect
# Summary of the method: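 Forked 20-bp duplex substrate (200 nM, TAMRA/BHQ-2) plus 2 mM ATP added after 15 min compound preincubation with 50 nM enzyme, pH 8.0, poly(dI-dC) 2.5 ug/ml. Strand separation followed by fluorescence (525/598 nm) over 2 h, normalized to enzyme-free and DMSO controls.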
# [24] = Validation screen for small molecules that induce DNA re-replication in MCF 10A normal breast cells (AID 463097); conditions: MCF 10A cells, DNA re-replication phenotype imaging; series mostly up to 46.1 µM; further: nearly all actives have a fitted effect of over 60% in size
# Summary of the method: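 Following 48 hr compound incubation (37 C, 5% CO2), MCF 10A cells receive Hoechst for 40 min at 37 C. Nuclei are then scanned (excitation 405 nm, emission 500-530 nm) for total fluorescence intensity.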
# Chain of ATP-dependent DNA helicase Q1 (Homo sapiens) (P46063 whole entry, looked up): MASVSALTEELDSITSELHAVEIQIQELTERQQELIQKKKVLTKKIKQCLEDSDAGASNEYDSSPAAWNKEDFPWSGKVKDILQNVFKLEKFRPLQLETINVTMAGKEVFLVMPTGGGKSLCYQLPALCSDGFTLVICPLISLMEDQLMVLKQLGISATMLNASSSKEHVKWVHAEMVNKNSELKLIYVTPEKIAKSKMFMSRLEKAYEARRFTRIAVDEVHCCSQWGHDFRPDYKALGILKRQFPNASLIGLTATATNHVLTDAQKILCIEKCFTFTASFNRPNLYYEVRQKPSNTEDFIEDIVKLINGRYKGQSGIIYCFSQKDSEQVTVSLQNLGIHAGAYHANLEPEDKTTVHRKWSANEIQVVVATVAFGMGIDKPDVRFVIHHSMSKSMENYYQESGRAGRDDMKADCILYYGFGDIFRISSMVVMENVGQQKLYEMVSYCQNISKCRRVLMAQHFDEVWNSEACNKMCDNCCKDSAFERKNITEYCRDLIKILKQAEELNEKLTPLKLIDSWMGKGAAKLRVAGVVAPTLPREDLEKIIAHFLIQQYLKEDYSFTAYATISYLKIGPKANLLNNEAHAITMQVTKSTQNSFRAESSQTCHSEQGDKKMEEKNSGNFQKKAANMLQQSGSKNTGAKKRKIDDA
# Chain of Thyrotropin-releasing hormone receptor (Homo sapiens) (P34981 whole entry, looked up): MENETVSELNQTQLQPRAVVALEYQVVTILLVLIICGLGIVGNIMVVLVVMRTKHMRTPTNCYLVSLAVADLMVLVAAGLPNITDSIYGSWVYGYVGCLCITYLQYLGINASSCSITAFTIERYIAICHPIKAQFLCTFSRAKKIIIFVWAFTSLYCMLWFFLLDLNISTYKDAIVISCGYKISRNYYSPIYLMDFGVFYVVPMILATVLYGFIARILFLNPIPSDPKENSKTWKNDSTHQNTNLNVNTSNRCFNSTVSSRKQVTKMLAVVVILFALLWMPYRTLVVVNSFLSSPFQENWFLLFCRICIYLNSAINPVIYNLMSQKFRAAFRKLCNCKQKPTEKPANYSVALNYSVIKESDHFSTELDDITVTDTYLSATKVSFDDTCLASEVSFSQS
# Chain of Catechol O-methyltransferase (Homo sapiens) (P21964 whole entry, looked up): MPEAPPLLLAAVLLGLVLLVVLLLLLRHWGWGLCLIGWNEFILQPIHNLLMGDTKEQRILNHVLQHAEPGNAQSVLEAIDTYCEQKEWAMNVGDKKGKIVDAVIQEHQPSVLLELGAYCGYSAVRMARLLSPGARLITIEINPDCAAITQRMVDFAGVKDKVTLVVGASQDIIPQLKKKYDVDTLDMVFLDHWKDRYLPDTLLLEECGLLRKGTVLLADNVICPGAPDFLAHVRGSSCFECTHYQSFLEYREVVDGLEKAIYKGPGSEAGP
# Chain of Phenylethanolamine N-methyltransferase (Homo sapiens) (P11086 whole entry, looked up): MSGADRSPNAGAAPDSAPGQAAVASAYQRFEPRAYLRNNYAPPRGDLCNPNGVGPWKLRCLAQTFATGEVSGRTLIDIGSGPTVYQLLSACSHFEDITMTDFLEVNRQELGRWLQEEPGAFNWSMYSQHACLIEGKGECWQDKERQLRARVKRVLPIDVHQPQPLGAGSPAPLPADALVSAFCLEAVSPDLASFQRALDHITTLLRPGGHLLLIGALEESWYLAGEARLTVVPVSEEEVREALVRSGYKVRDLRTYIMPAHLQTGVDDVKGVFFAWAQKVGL
# Chain of Nicotinamide N-methyltransferase (Homo sapiens) (P40261 whole entry, looked up): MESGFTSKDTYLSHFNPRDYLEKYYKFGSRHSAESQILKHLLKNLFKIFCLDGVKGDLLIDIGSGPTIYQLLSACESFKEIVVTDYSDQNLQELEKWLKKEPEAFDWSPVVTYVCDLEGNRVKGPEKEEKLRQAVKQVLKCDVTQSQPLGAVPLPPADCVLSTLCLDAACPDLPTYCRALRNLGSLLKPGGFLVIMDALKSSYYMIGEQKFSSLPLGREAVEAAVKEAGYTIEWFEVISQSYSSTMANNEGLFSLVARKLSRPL
# Chain of M-phase phosphoprotein 8 (Homo sapiens) (Q99549 whole entry, looked up): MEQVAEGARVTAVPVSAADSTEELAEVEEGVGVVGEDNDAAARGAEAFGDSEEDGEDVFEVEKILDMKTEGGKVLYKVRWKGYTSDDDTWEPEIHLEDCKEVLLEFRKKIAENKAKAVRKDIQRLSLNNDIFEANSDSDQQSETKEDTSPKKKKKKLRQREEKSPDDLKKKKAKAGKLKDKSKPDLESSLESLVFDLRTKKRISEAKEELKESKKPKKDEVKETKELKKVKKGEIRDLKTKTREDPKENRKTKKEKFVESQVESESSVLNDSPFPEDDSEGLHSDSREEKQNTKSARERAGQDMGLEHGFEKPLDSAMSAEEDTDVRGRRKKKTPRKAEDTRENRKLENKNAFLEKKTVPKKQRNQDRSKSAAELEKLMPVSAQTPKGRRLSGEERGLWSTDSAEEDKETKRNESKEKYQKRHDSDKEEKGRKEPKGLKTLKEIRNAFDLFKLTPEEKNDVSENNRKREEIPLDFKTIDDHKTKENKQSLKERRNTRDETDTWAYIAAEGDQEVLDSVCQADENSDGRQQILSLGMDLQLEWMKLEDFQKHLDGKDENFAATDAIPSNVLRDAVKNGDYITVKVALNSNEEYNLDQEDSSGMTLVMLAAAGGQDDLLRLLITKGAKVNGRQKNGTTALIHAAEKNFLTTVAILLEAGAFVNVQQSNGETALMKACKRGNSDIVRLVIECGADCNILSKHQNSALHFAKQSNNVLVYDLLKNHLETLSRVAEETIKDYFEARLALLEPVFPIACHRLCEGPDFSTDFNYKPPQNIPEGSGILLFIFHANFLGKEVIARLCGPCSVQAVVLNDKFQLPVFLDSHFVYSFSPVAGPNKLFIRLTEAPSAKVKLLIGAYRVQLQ
# Chain of Transient receptor potential cation channel subfamily V member 1 (Homo sapiens) (Q8NER1 whole entry, looked up): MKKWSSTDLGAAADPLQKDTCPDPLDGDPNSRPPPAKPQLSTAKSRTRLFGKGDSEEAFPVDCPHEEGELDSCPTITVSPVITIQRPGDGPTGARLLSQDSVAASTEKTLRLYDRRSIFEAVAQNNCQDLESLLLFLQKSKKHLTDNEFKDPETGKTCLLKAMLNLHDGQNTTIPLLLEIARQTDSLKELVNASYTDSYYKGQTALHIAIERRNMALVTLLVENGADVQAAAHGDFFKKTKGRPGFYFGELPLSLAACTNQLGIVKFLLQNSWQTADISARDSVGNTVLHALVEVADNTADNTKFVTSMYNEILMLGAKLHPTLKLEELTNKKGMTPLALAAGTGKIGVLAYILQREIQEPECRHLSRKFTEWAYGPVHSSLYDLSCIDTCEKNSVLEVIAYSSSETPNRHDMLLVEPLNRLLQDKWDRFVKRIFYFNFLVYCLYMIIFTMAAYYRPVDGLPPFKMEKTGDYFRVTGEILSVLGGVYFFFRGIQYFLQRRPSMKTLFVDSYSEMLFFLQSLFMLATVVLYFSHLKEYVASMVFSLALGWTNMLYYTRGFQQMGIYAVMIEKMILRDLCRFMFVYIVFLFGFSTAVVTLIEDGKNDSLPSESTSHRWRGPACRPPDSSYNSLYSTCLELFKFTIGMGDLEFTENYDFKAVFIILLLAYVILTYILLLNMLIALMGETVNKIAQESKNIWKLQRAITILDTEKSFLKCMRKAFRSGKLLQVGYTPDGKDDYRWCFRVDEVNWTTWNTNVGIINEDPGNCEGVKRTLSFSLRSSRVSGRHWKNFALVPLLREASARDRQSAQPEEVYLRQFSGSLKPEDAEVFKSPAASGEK
# Chain of Thyrotropin receptor (Homo sapiens) (P16473 whole entry, looked up): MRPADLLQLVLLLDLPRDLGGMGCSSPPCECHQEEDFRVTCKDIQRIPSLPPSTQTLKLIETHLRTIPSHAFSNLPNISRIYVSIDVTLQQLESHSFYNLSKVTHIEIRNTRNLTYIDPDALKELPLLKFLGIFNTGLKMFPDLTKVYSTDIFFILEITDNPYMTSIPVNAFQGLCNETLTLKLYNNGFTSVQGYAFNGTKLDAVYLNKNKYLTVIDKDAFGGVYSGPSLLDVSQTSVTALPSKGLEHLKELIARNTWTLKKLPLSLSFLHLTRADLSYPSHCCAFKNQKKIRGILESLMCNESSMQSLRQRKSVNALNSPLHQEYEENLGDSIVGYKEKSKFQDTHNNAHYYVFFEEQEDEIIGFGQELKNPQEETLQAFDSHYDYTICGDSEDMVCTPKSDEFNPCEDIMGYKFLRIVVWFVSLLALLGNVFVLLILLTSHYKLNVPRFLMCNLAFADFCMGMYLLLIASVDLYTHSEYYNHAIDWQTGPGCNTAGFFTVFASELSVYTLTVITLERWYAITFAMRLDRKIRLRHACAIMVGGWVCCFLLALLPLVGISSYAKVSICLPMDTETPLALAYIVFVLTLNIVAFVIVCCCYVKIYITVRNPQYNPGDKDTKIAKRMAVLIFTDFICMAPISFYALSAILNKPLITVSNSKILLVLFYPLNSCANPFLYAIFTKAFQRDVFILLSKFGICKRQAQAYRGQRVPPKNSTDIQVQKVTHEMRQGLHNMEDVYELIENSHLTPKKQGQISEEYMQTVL
# Chain of Galactokinase (Homo sapiens) (P51570 whole entry, looked up): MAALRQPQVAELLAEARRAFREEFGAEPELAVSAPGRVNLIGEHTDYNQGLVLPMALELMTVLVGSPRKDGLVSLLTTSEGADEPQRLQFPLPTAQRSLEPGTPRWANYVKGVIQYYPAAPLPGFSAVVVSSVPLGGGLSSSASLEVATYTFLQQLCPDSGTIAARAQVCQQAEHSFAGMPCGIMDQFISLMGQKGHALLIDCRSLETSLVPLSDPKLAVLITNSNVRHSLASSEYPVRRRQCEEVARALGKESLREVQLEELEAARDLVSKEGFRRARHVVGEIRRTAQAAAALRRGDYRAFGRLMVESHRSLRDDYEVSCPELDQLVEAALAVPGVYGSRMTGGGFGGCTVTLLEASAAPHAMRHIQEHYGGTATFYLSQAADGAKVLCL
# Chain of Ferritin light chain (Equus caballus) (P02791 2-175 limits assumed): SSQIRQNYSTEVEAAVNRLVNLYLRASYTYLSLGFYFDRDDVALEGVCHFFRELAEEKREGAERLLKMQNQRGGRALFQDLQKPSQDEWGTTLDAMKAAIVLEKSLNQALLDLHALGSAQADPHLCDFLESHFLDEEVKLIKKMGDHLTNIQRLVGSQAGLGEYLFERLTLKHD
compound,measurement,setting,value
CC1CCCC(NC(=O)C2(C)Cn3c(cc4occc43)C(=O)N2Cc2ccco2)C1C (stereo not drawn),activity,[1],-10.3%
same,"activity change, negative = inhibition",[2],-6.55%
same,activity,[3],-20.3%
same,activity,[4],-11.1%
COc1ccc(N2C(=O)c3ccc(-c4ccco4)n3CC2(C)C(=O)NCc2ccccc2)cc1OC (stereo not drawn),activity,[1],-7.65%
same,"activity change, negative = inhibition",[2],-2.41%
same,activity,[3],-17.5%
same,activity,[4],-3.81%
O=C(Nc1ccccc1)c1cnc2c(c1)N(C(=O)Cc1ccc(O)cc1)CCC2,activity,[1],-2.13%
same,"activity change, negative = inhibition",[2],-4.86% [at 85.7 µM]
same,activity,[3],-4.08%
same,activity,[4],-3.63%
Cc1ccc(Cn2c(=O)c3ccccc3n3c(-c4cccc(C)c4)nnc23)cc1,activity,[1],-4.65%
same,"activity change, negative = inhibition",[2],2.78%
same,activity,[3],-4.69%
same,activity,[4],-4.19%
C[C@H]1CN(C(=O)Nc2ccc(F)cc2F)C[C@@H]1c1nc(-c2ccccc2)no1,activity,[1],6.81%
same,Potency,[2],0.769 µM (active)
same,activity,[3],-92.4%
same,activity,[4],9.33%
C#C[C@]1(O)CC[C@H]2C3CCC4=Cc5oncc5CC4(C)C3CCC21C (stereo partly drawn),outcome,[5],inactive
same,Potency,[6],8.91 µM (active)
same,Potency,[7],inactive
same,Potency,[8],8.91 µM (active)
same,outcome,[9],inactive
same,Potency,[10],inactive
same,Potency,[11],inactive
same,outcome,[12],inactive
same,outcome,[13],inactive
same,activation,[14],1.44% (inactive)
same,outcome,[15],inactive
same,Potency,[16],inactive
O=C(Cn1c(=O)oc2cc(S(=O)(=O)N3CCCC3)ccc21)Nc1ccc(F)c(Cl)c1,activity,[1],-3.81%
same,"activity change, negative = inhibition",[2],1.53%
same,activity,[3],-2.29%
same,activity,[4],-63.9%
Cc1cnc(CCNC(=O)Nc2ccc3c(c2)OCCO3)n1C1CCC1,activity,[1],2.74%
same,"activity change, negative = inhibition",[2],-0.0713%
same,activity,[3],-5.7%
same,activity,[4],1.37%
CC[C@H](C)C(=O)O[C@H]1CCC=C2C=C[C@H](C)[C@H](CC[C@@H]3C[C@H](O)CC(=O)O3)C21 (stereo partly drawn),outcome,[5],inactive
same,Potency,[17],inactive
same,Potency,[18],inactive
same,Potency,[19],inactive
same,Potency,[7],inactive
same,Potency,[20],inactive
same,outcome,[21],inactive
same,outcome,[9],inactive
same,Potency,[22],inactive
same,Potency,[10],inactive
same,Potency,[11],inactive
same,outcome,[13],inactive
same,activation,[14],-5% (inactive)
same,outcome,[15],inactive
same,Potency,[16],inactive
N#CC(Cc1ccc(O)c(O)c1)C(=O)N1CCc2ccccc21 (stereo not drawn),outcome,[5],inactive
same,Potency,[17],7.08 µM (active)
same,Potency,[18],3.55 µM (active)
same,Potency,[8],3.55 µM (active)
same,outcome,[9],inactive
same,Potency,[23],25.1 µM (active)
same,Potency,[24],inactive
same,Potency,[11],17.8 µM (active)
same,outcome,[12],inactive
same,outcome,[13],inactive
same,activation,[14],3.94% (inactive)
same,outcome,[15],inactive
COc1cc2c(cc1O)CCC1C2CC[C@]2(C)[C@@H](O)CC[C@@H]12 (stereo partly drawn),outcome,[5],inactive
same,Potency,[6],inactive
same,Potency,[18],inactive
same,Potency,[19],inactive
same,Potency,[7],inactive
same,Potency,[8],15.8 µM (active)
same,Potency,[20],inactive
same,outcome,[21],inactive
same,outcome,[9],inactive
same,Potency,[22],inactive
same,Potency,[10],inactive
same,outcome,[12],inactive
same,outcome,[13],inactive
same,activation,[14],1% (inactive)
same,outcome,[15],inactive
same,Potency,[16],4.61 µM (active)
